Potency and outcome data for 14 molecules are collected here from PubChem BioAssay (NCATS).

Records with an inconclusive call do not appear. A number with no mark means an inactive call. Calls of active or inactive are those of the source. Calls follow the shape of the dose curve; as a rule, active = well fitted curve in the direction sought with a large enough effect; inconclusive = small, poorly fitted or top-dose-only effect, or another doubt; inactive = no such curve, though single readings can be large; an effect the other way counts as inactive or inconclusive.

Assay [1] deals with Rap guanine nucleotide exchange factor 3 (Homo sapiens) (UniProt O95398). In words: Confirmatory qHTS for antagonist of cAMP-regulated guanine nucleotide exchange factor 3 (EPAC1) (AID 1645880). Also: nearly all actives have a fitted effect of over 55% in size. Also: potency is read from the fitted curve at half-maximal effect. To be noted: EPAC1 Rap1B-BODIPY-GDP exchange, fluorescence; activity, negative = inhibition: at 115 µM (top of the series). The method in brief:
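Nucleotide exchange uses 100 nM EPAC1, 250 nM RAP1B-BODIPY-GDP and 50 uM GDP, with compounds in a concentration-titration series. After 5 min at room temperature, fluorescence (480 nm ex/540 nm em) is read every 5 min for 30 min. Data are normalized to control ATA and DMSO.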

For assay [2] the target is unchanged. In words: Confirmatory qHTS for agonist of cAMP-regulated guanine nucleotide exchange factor 3 (EPAC1) (AID 1645881). Also: nearly all actives have a fitted effect of over 75% in size. Also: potency is read from the fitted curve at half-maximal effect.
The target in assay [3] is Rap guanine nucleotide exchange factor 4 (Homo sapiens) (UniProt Q8WZA2). Briefly: Confirmatory qHTS for antagonist of cAMP-regulated guanine nucleotide exchange factor 4 (EPAC2) (AID 1645885). Also: nearly all actives have a fitted effect of over 25% in size. Also: potency is read from the fitted curve at half-maximal effect.
For assay [4], the target named is Rap guanine nucleotide exchange factor 3 (Homo sapiens) (UniProt O95398). In words: Counterscreen qHTS for antagonist of cAMP-regulated guanine nucleotide exchange factor 3 (EPAC1) (AID 1645888).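 Also: fluorescence loss as bound BODIPY-GDP is released from Rap1B.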 The essentials:
(§1)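 Measured: fluorescence of BODIPY-GDP bound to Rap1B, which falls as exchange proceeds. Conditions include 50 uM competing GDP, 5 and 30 min reads, and a later cAMP challenge for antagonist detection.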

For assay [5] the target is unchanged. Briefly: Counterscreen qHTS for agonist of cAMP-regulated guanine nucleotide exchange factor 3 (EPAC1) (AID 1645889). Also: nearly all actives have a fitted effect of over 40% in size. Also: potency is read from the fitted curve at half-maximal effect. The method in brief: as §1

Chain of Rap guanine nucleotide exchange factor 4 (Homo sapiens) (Q8WZA2 whole entry, looked up): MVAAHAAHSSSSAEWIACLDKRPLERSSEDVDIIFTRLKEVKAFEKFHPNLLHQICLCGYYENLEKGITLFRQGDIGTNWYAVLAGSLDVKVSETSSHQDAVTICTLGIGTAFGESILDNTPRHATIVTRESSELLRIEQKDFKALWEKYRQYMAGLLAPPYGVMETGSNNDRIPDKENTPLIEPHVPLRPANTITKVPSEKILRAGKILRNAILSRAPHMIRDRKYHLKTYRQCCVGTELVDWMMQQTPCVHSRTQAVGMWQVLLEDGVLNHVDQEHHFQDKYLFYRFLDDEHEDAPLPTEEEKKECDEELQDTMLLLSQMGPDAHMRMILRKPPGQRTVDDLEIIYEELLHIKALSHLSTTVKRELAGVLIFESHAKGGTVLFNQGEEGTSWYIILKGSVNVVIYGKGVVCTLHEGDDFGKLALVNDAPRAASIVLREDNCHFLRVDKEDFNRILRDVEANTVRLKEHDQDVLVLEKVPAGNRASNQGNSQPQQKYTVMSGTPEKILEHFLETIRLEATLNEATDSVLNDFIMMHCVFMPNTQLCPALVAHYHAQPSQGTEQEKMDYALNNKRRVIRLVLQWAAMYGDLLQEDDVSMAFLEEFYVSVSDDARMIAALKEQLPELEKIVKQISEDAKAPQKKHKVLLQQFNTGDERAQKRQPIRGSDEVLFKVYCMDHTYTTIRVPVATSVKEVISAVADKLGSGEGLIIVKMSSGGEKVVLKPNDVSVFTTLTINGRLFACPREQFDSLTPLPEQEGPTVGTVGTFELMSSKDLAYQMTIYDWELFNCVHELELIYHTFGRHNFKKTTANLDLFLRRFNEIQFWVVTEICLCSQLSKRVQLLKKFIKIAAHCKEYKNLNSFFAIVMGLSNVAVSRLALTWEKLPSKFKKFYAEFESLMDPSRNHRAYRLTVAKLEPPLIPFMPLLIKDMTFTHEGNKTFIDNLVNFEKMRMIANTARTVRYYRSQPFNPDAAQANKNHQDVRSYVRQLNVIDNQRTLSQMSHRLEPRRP
Chain of Rap guanine nucleotide exchange factor 3 (Homo sapiens) (O95398 whole entry, looked up): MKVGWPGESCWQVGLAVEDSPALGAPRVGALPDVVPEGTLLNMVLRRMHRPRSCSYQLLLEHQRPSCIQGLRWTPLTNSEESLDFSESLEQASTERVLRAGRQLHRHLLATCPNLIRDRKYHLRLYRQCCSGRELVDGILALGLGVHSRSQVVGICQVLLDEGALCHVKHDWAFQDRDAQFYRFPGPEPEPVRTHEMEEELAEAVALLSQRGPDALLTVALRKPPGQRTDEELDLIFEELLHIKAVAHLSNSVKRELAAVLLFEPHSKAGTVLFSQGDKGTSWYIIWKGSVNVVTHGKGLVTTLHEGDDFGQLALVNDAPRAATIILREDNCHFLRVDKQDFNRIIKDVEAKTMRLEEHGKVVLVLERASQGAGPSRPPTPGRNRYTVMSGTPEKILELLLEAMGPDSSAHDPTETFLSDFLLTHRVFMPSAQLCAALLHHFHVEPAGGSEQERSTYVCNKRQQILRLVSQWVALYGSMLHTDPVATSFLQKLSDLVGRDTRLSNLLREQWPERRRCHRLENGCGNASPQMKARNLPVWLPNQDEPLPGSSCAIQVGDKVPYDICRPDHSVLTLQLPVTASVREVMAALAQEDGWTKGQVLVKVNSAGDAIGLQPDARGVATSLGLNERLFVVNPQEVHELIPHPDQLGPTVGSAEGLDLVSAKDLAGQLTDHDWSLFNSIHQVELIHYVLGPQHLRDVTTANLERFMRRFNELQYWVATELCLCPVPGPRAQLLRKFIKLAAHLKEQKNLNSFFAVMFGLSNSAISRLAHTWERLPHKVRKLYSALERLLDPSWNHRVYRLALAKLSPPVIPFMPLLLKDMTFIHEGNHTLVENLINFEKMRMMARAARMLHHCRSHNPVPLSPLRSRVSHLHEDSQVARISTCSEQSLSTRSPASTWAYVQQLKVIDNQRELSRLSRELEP

As for `COc1ccc(C(=O)Nc2ccc(NC(=O)c3cccs3)cc2)cc1OC`, the Potency entry in assay [1], in assay [2], in assay [3], in assay [4] and in assay [5] was “inactive” each time.

`Cc1ccc(CNC(=O)CN(c2cc(C)cc(C)c2)S(=O)(=O)c2c(C)[nH]c(=O)[nH]c2=O)cc1`: the Potency entry in assay [1], in assay [2], in assay [3] and in assay [4] was “inactive” in each case.

For the molecule `COC(=O)c1c(NC(=O)c2ccc(S(=O)(=O)N3CCCCC3C)cc2)sc2c1CCN(C(C)C)C2` (centres undefined), the Potency entry in assay [1], in assay [3] and in assay [4] was “inactive” throughout. Further, the values for the Potency in assay [2] and in assay [5] were 112 µM (active) and 79.4 µM (active), respectively.

For the molecule `O=C(Nc1ccccc1OCc1ccccc1)c1ccccc1Br`, the Potency result in assay [1], in assay [2] and in assay [4] was “inactive” each time. In addition, the Potency in assay [3] was 1.51 µM (active).

For the molecule `Cc1ccc(S(=O)c2ccc([N+](=O)[O-])c3nonc23)cc1` (centres undefined), in assay [1], the Potency was 23.9 µM (active). Besides, the Potency entry in assay [2], in assay [3] and in assay [4] was “inactive” throughout.

`COC(=O)c1cc2sccc2n1Cc1ccccc1`: the Potency result in assay [1], in assay [2], in assay [3] and in assay [4] was “inactive” each time. In assay [5], the Potency was 44.7 µM (active).

For `Cc1ccc([N+](=O)[O-])cc1NC(=O)CN(C1CCCCC1)S(=O)(=O)c1ccc(Cl)cc1`, the Potency result in assay [1], in assay [2], in assay [4] and in assay [5] was “inactive” in each case. Moreover, the Potency in assay [3] was 8.49 µM (active).

Take `COC(=O)NCc1c(C)nn(-c2ccccc2)c1-n1cccc1`: the Potency result in assay [1], in assay [2], in assay [3], in assay [4] and in assay [5] was “inactive” throughout.

As for `COc1ccc(C(=O)c2oc3ccccc3c2NC(=O)c2cc(=O)c3ccc(C)cc3o2)cc1Cl`, the Potency result in assay [1], in assay [2] and in assay [4] was “inactive” in each case. Moreover, the outcome in assay [3] is “inactive [at 12.7 µM]”.

On to `Cc1ccc(CNc2cc(C)nc3nc(-c4ccc(C)cc4)nn23)cc1`, for which the Potency entry in assay [1], in assay [2], in assay [3] and in assay [4] was “inactive” in each case.

For the molecule `CC(=O)N1CCN(C(=O)c2[nH]c(C(F)(F)F)nc2-c2ccccc2)CC1`, the Potency entry in assay [1], in assay [2], in assay [3], in assay [4] and in assay [5] was “inactive” each time.

As for `CCOc1ccccc1NC(=O)N1CCC(N2CCN(Cc3ccccc3)C(=O)C2=O)CC1`, the Potency entry in assay [1], in assay [2], in assay [4] and in assay [5] was “inactive” in each case. Also, the outcome in assay [3] is “inactive [at 12.7 µM]”.

Turning to `COc1ccc(C(NC(=O)c2cc(OC)ccc2OC)c2ccccc2)cc1` (centres undefined), the Potency result in assay [1], in assay [2], in assay [3] and in assay [4] was “inactive” throughout.

Regarding `O=C(C(=Cc1ccccc1)c1ccccc1)c1ccccc1`, the Potency result in assay [1], in assay [2], in assay [3], in assay [4] and in assay [5] was “inactive” in each case.
